Screening data: PubChem, The Scripps Research Institute Molecular Screening Center
hgDAF-12 ag – H. glycines DAF-12 receptor agonists, primary screen, cell-based, luminescence, HEK293, GAL4 fusion, UAS-luciferase; Nuclear hormone receptor DAF-12 (Heterodera glycines), GAL4 fusion; activation, % at 6.8 µM; 370,000 tested, 1.8% active; HEK293 GAL4-hgDAF12 UAS-luciferase reporter, agonist luminescence; normalized to butyrate control;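 active = activation above a cutoff set at the mean of all screened compounds plus 3 SD, cut at about 10% in these data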
DAX1 StAR inh – DAX1 (NR0B1) inhibitors on StAR promoter, primary screen, cell-based, luminescence, SF-1 (NR5A1), full-length DAX-1. HEK293T StAR-luciferase reporter, SF-1/DAX-1 repression relief. inhibition, % at 6.8 µM. 370,000 tested, 1.1% active. AID 652010, 2013;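 active = inhibition above the mean over all tested compounds plus 3 SD, cut at about 3.6% in these data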;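 note: higher inhibition means more luminescence from relief of DAX-1 repression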
ssDAF12 agonist – S. stercoralis DAF-12 nuclear receptor activators, primary screen, cell-based, luminescence, HEK293, GRIP1 co-expression, lit1-tk-luc | HEK293 ssDAF-12/GRIP1 lit1-tk-luc reporter; % of 3 µM dafachronic acid response | activation, % at 6.8 µM | 370,000 tested, 1% active | AID 652126, 2013;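 active = activation above the mean over all tested compounds plus 3 SD, cut at about 0.9% in these data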
SMARCA2 act – SMARCA2 (BRM) function activators, primary screen, cell-based, luminescence, high throughput; MG213 cells, MMTV-luciferase reporter, dexamethasone, overnight; activation, % at 9.1 µM; 370,000 tested, 1% active; AID 652017, 2013; in the data active = activation above about 7.8%
hcDAF-12 act – H. contortus DAF-12 nuclear receptor activators, primary screen, cell-based, luminescence, HEK293, lit1-tk-luc reporter | activation, % at 6.8 µM | 370,000 tested, 1.4% active | HEK293 hcDAF-12 lit1-tk-luc reporter; 0% DMSO, 100% Δ7-dafachronic acid;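 active = activation above the mean of all tested compounds plus 3 SD, cut at about 5.5% in these data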
Numbers stand for hits; . = inactive; / = no result given. Sampled rows, rich in hits. Any-hit rate of the full collection: about 4.2%.

SMILES | hgDAF-12 ag | DAX1 StAR inh | ssDAF12 agonist | SMARCA2 act | hcDAF-12 act
COc1ccc(-c2cc(NC=O)c3ncc(-c4ccc(OC)c(OC)c4)n3c2)cc1 | . | . | . | . | .
Cn1nnc2cc(C(=O)NC3CC3)ccc21 | . | . | . | . | .
NC(=O)c1ccccc1NC(=O)/C=C/c1ccc(Cl)cc1 | 13 | . | . | . | .
Cc1nn(-c2ccccc2)c2sc(C(=O)NC3CCCCCC3)cc12 | . | . | . | . | .
CCOC(=O)C1=C(COC(=O)c2cccc(N(C)C)c2)NC(=O)NC1C (stereo not drawn) | . | 4.2 | . | . | .
CCCC[C@H]1C2CC(OC(=O)Nc3cccc(C#N)c3)C(C2)[C@H]2CCCCN21 (stereo partly drawn) | . | . | . | . | .
S=C(Nc1ccc(Cl)cc1Cl)N1CCCCC1 | . | . | . | . | 5.8
COc1ccc(Nc2nc(-c3sc(N)nc3C)cs2)cc1 | . | . | . | . | .
CN=Cc1sc2ccccc2c1O | . | . | . | . | .
O=C1Nc2ccc(Br)cc2/C1=C/C1CC=CCC1 (stereo not drawn) | . | . | 1.0 | . | .
CSCC[C@H](NC(=O)c1cc([N+](=O)[O-])ccc1Cl)c1nc2ccccc2[nH]1 | . | . | . | . | 5.9
Cc1sc2nc(C3CCCCC3)nc(SCC(=O)N3CC(=O)Nc4ccccc43)c2c1C | . | . | 1.2 | . | .
Cc1ccnc(Nc2nc(-c3ccc(F)cc3)cs2)c1 | 12 | . | . | . | 6.4
Cc1ccc(Nc2nc(-c3sc(N)nc3C)cs2)cc1 | . | . | . | . | 5.8
CC(=O)c1c(C)[nH]c(C(=O)COC(=O)C2CC2)c1C | . | . | . | . | .
COc1ccc(-n2cccc2C=O)cc1 | . | . | . | . | .
Cc1ccc(NC(=O)c2cc(-c3cc(Cl)ccc3O)n[nH]2)cc1C | . | . | . | . | .
COc1ccccc1NS(=O)(=O)c1cccs1 | . | . | . | . | .
CCOC(=O)Nc1ccc2nc(N3CCCCCC3)sc2c1 | 11 | . | . | . | .
O=C(/C=C\Nc1ccccn1)c1ccc(Cl)cc1 | . | 4.2 | . | . | .
CC(=O)N1CCN(c2ccc(N3CCN(Cc4ccccc4)[C@@H](C)C3)c(C)c2)[C@H](C)C1 | . | . | . | . | .
COC(=O)[C@]12C[C@H](CC(=O)NCc3cccc(C(F)(F)F)c3)C(=O)N(Cc3ccc(Cl)cc3Cl)C1=C[C@H](C(C)(C)C)O[C@@H]2C | . | . | . | . | .
O=S1(=O)CC(N2CCSCC2)CN1Cc1cn(Cc2ccccc2)nn1 (stereo not drawn) | . | . | . | . | .
CCSc1nnc2nc3[nH]c4c(C)cccc4c3nn12 | . | . | 1.5 | . | .
O=C(NCCc1ccccc1F)c1ccc(Sc2ccccc2Cl)c([N+](=O)[O-])c1 | . | . | . | . | .
SMILES | hgDAF-12 ag | DAX1 StAR inh | ssDAF12 agonist | SMARCA2 act | hcDAF-12 act
COc1ccc(NC(=O)Nc2ccc3nccnc3c2)cc1 | . | . | . | 7.9 | .
O=C(Nc1ncc(Cc2ccccc2Cl)s1)C1CCCO1 (stereo not drawn) | 12.2 | . | . | . | .
C=CCSc1n[nH]c(-c2ccc(OC)cc2)n1 | 12.1 | . | . | . | .
COc1ccccc1C1=NOC(Cn2c(=O)c3c(ncn3C)n(C)c2=O)C1 (stereo not drawn) | . | . | 0.9 | . | .
CCSc1nsc(NC(=O)Nc2ccccc2F)n1 | 11.3 | . | . | . | .
O=C(N[C@H]1CC[C@H](CCNS(=O)(=O)c2ccc(Cl)cc2)O[C@@H]1CO)c1cccc(F)c1 | . | . | . | . | .
COc1cccc(C(=O)n2ccc3ccc(-c4ccc5ccn(C(=O)c6cccc(OC)c6)c5c4)cc32)c1 | . | . | . | . | .
CCCC1CCC2(CCC(=O)N2CCO)CC1 (stereo not drawn) | . | . | . | . | .
Cc1cc(C)cc(N(CC(=O)NC2CCC(C)CC2)S(=O)(=O)c2ccc(Cl)s2)c1 (stereo not drawn) | . | . | . | . | .
COc1cc(CCN(C(=O)c2cc3ccccc3[nH]2)C(c2ccccn2)c2nc3ccccc3[nH]2)cc(OC)c1 (stereo not drawn) | . | . | 1.1 | . | .
S=C(NN=C1CCCCC1=NNC(=S)N1CCOCC1)N1CCOCC1 | . | . | . | . | .
O=C(NCc1ccc(F)c(F)c1)C1CCC(CNS(=O)(=O)c2cccc3cccnc23)CC1 (stereo not drawn) | . | . | . | . | .
Cc1cc(C(=O)Nc2ccc(N3CCCCC3)cc2)no1 | 11.4 | . | . | . | .
O=C(O)c1ccccc1SC1CC(=O)N(c2ccccc2)C1=O (stereo not drawn) | . | . | . | . | 6.0
COc1cccc(-c2nc(-c3ccccn3)no2)c1 | . | . | . | . | .
Cc1nc(SCC(=O)NC(=O)NCCC(C)C)c2c(-c3cccs3)csc2n1 | . | . | 2.1 | . | .
CC(C)(C)c1cc[n+](-c2[nH]c(=O)sc2/C=N/N=C(\[O-])c2cccnc2)cc1 | . | . | . | . | .
C/C(=N\NC(=O)C(O)c1ccccc1)c1ccc(Cl)cc1 (stereo not drawn) | . | . | 1.4 | . | .
Cc1ccc(/C(N)=N/OC(=O)c2ccc3c(c2)OCO3)cc1 | . | . | . | . | .
COc1cc2c(cc1NC(=O)CSc1nnc(-c3ccccn3)n1-c1ccccc1)oc1ccccc12 | . | . | . | . | .
O=C(COn1nnc2ccc(C(F)(F)F)cc21)Nc1c(Cl)cccc1Cl | . | . | 14.8 | . | .
COc1ccc(C2=NCCn3nc4cc([N+](=O)[O-])ccc4c32)cc1 | . | . | . | . | 5.8
COc1cc(Cl)ccc1OCc1cc(C(=O)NCc2cc(C(C)C)no2)no1 | . | 4.1 | . | . | .
COc1ccc(OCc2cc(C(=O)N3CCN(CC4CC4)CC3)no2)c(Cl)c1 | . | 3.6 | . | . | .
Cc1ccsc1/C=N\NC(=O)c1ccc2c(c1)OCO2 | . | 4.0 | . | . | .
COc1cc(OC)cc(C(=O)/C=C2\Sc3ccccc3N2C)c1 | . | . | . | . | .
O=C(c1csc2c1CCCC2)N1CCN(c2ccccc2)CC1 | . | . | 1.1 | . | .
CCOc1ccc(NC(=O)CN(C)C(=O)c2cc3c(s2)CCC3)cc1OCC | . | . | . | . | .
